# Only a selection was taken, and hits are over-represented in it overall.
# ROC1-CUL1 inh = human ROC1-CUL1 E3 ligase inhibition; AID 1347404; in vitro K48 di-Ub FRET, acceptor:donor ratio, 45 min; inhibition, % at 10 µM; actives 0.6% (n = 140,000); P62877+Q13616; in the data active = inhibition above about 25%
# Active calls of the source: *.
SMILES,ROC1-CUL1 inh
O=C1/C(=C\c2ccc(-c3ccc(Cl)c(Cl)c3)o2)SC(=Nc2ccccc2)N1Cc1ccco1,1
CCO/C=C(\C(=O)OCC)C1=NC(=O)NC(=O)C1,-2
Cc1ccccc1-n1ncc(SCc2ccccc2)c(Cl)c1=O,-2
COC12C=CC(C(=O)C1C)c1c(F)c(F)c(F)c(F)c12 (configuration not stated),-5
CCCCCCOc1cc(/C=C/C(=O)O)c(OCCCCCC)cc1/C=C/C(=O)O,89*
CC(=O)Oc1cccc(/C=C2/C(=O)NN(c3cccc(Cl)c3)C2=O)c1,26*
COc1ccccc1CNc1c(F)c(F)c2nc3snc(C)c3cc2c1F,87*
COc1cc(Cl)cc2c1Sc1ccccc1CC2N1CCNCC1 (configuration not stated),3
CC1C(=NC(=O)CSc2nc(-c3ccccc3)c(-c3ccccc3)o2)C(=O)N(c2ccccc2)N1C (configuration not stated),52*
Cc1c(-c2ccc(Cl)cc2)nc2ccccc2c1C(=O)N1CCN(c2ccccc2)CC1,1
Cc1nc(NC(=O)c2sc3cccc(F)c3c2Cl)sc1C,1
O=C(CC(C(=O)N1CCc2ccccc21)C(=O)N1CCc2ccccc21)c1ccc(Br)cc1,-11
CC1=NN(c2ccc(S(N)(=O)=O)cc2)C(=O)C1=Nc1ccc(N(C)C)cc1,64*
COc1ccc(-c2nc(-c3cccc4ccccc34)[nH]c2-c2ccc(OC)cc2)cc1,-6
COc1cc(/C=C2\C(=O)NN(c3ccccc3)C2=O)ccc1OCCOCCOc1ccccc1C,3
CC(C)(C)c1cc(/C=N/NC(=O)c2ccccc2O)cc(C(C)(C)C)c1O,-3
CC(C)c1ccc(/C=C2\SC(=O)N(Cc3ccc(F)cc3)C2=O)cc1,5
Cc1ccc2c(c1)nnn2S(=O)(=O)c1ccc(C(C)(C)C)cc1,0
CC(=O)Oc1ccc2occ(C(=O)c3ccccc3)c2c1,-10
CC(=O)CCC(=O)NC1CCCc2c1cnn2-c1cc(C)cc(C)c1 (configuration not stated),6
O=[N+]([O-])c1ccc(C2C3CC=CC3c3c4c(cc5ccccc35)C3C=CCC3CN42)cc1 (configuration not stated),-6
O=c1cc(C(F)(F)C(F)(F)C(F)(F)C(F)(F)Cl)[nH][nH]1,7
CC(C)(C)NC(=O)c1ccc2c3c(onc13)-c1ccccc1C2=O,3
CCN(CC)C(=O)CCc1nnc(-c2ccc(C(C)=O)s2)o1,-1
O=C(CSc1nc2c([nH]c3ccccc32)c(=O)n1-c1ccc(F)cc1)Nc1ccc2c(c1)OCCO2,0
SMILES,ROC1-CUL1 inh
O=C1C2C3c4ccccc4C(c4ccccc43)C2c2nc3ccccc3n21 (configuration not stated),-1
CCCC#Cc1ccc(-c2ccc(C#N)c(F)c2)s1,2
COC(=O)c1cccc(-c2ccc(/C=C3\C(=O)N(c4cccc(C(=O)O)c4)N=C3C(F)(F)F)o2)c1,95*
CCOC(=O)c1cc(-c2ccc(C(c3c(C)[nH][nH]c3=O)c3c(C)[nH][nH]c3=O)o2)ccc1Cl,67*
CCOc1ccccc1NC(=O)N1c2ccccc2Sc2ccccc21,-1
CCOC(=O)c1ccc(-n2c(C)cc(/C=C3\SC(=Nc4ccc(Cl)cc4)NC3=O)c2C)cc1,1
CCOc1ccccc1N=C1SCC(=O)N1Cc1ccccc1,6
CCCCOC(=O)C1CCCC(C)N1 (configuration not stated),0
O=[N+]([O-])c1ccc(S(=O)(=O)c2cccc(C(F)(F)F)c2)nc1,9
COc1ccccc1N=Cc1cc2c(cc1O)OC(=N)C(C#N)C2c1cccc(F)c1 (configuration not stated),21
CCC1(CC)C(=O)NC(=O)N(C)C1=S,1
N#Cc1ccc(-c2ccc(/C=C3\SC(=Nc4ccccc4)N(Cc4ccco4)C3=O)o2)cc1,53*
Oc1ccc(NCc2ccccc2OCc2ccc(Cl)cc2)cc1,7
CCc1ccccc1N=C1S/C(=C\c2cc(Br)ccc2OCC(=O)O)C(=O)N1c1ccccc1CC,0
COc1ccc(Cl)cc1NC(=O)c1c(NCc2ccc(C)o2)sc2c1CCC(C)C2 (configuration not stated),-3
CCCNC(=O)C1CCN(Cc2ccccc2)CC1,3
CC(C)CCNC(=O)CSc1c(-c2ccccc2)c2cc(Cl)ccc2[nH]c1=O,0
Cc1noc(C)c1C(=O)Nc1sc2c(c1C(N)=O)CCCCCC2,8
COc1ccccc1N1C(=O)c2cccc3c(Nc4cccc(Cl)c4)c([N+](=O)[O-])cc(c23)C1=O,-6
CCOc1c(Br)cc(/C=C2\SC(=S)N(CC(=O)O)C2=O)cc1Br,4
O=C(c1ccccc1)N1CCN(S(=O)(=O)c2ccc(Cl)s2)CC1,9
O=C(CCc1ccccc1)N/N=C/c1cccc(Cl)c1Cl,0
CCOC(=O)NN(C(=O)c1ccccc1)C(C)(C)C,1
COC(=O)c1cccc(-c2ccc(/C=C3\SC(=N)N(c4nccs4)C3=O)o2)c1,-9
O=C1C=CC(=O)c2c1c(-c1ccccc1)nn2-c1ccccc1,92*
CCN1C(=O)/C(=C/c2ccc(-c3ccc(Cl)c(C(=O)O)c3)o2)C(=O)NC1=S,87*
COc1ccc(-c2cnnc(N[C@H]3CCCCNC3=O)n2)cc1,9
Cc1ccc(C)n1-c1ccc(C(N)=O)cc1,2
